Source: PubChem BioAssay (Tox21)
Results filed as inconclusive are left out. The source made the active and inactive calls. Unless noted, calls follow the shape of the dose curve; as a rule, active = well fitted curve in the direction sought with a large enough effect in the repeat runs; inconclusive = weak or mixed curves; inactive = no such curve, though single readings can be large; an effect the other way counts as inactive or inconclusive.

Tests used:
[1] = qHTS assay to identify small molecule antagonists of the constitutive androstane receptor (CAR) signaling pathway - cell viability counter screen (AID 1224837); also: nearly all actives have a fitted effect of over 45% in size; also: potency is read from the fitted curve at half-maximal effect
Outline: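 CITCO at 50 nM final was added alongside compounds (15 concentrations) to double-stable hCAR/CYP2B6-2.2kb HepG2 cells. Following 23 hr at 37 C, cell viability was quantified by CellTiter-Fluor fluorescence intensity.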

[2] = qHTS assay to identify small molecule antagonists of the estrogen related receptor signaling pathway with the pleiotropic PPARgamma coactivator (PGC) from Tox21 10K library - cell viability counter screen (AID 1224840; active = well fitted cell-killing curve with a large enough effect in the repeat runs, not every such curve was filed as active; also: nearly all actives have a fitted effect of over 40% in size; also: potency is read from the fitted curve at half-maximal effect)
Outline: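 Readout: fluorescence intensity from CellTiter-Fluor after 30 min at 37 C/5% CO2. Preceded by 17.5 h treatment of PGC/ERR cells with DMSO-dissolved compounds, added 6 h post-seeding.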

[3] = target: Thyrotropin receptor (Homo sapiens) (UniProt P16473); assay: qHTS assay to identify small molecule agonists of the thyroid stimulating hormone receptor (TSHR) signaling pathway (AID 1224843; calls by dose curve; also: nearly all actives have a fitted effect of over 45% in size)
Outline: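 Agonist activity read as cAMP rise via d2/cryptate HTRF competition, 1 h room-temperature detection, in HEK293 cells expressing TSHR. Fifteen-point titrations, each run in triplicate, with a 30 min room-temperature incubation beforehand.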

[4] = qHTS assay to identify small molecule agonists of the hypoxia (HIF-1) signaling pathway - cell viability counter screen (AID 1224844; calls by dose curve; also: nearly all actives have a fitted effect of over 50% in size; also: potency is read from the fitted curve at half-maximal effect)
Outline: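 In this counter screen, HRE-bla ME-180 cell viability after 17 hrs of compound exposure at 37C was read by CellTiter-Glo luminescence, multiplexed with the beta-lactamase reporter measurement.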

[5] = qHTS assay to identify small molecule agonists of the hypoxia (HIF-1) signaling pathway (AID 1224846; active = well fitted activation curve with a large enough effect in the signal ratio in the repeat runs, not every such curve was filed as active; the % refers to the signal ratio)
Outline: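 ME-180 HRE-bla reporter cells; compounds in DMSO, 17 h at 37C; read-out beta-lactamase via CCF4-AM FRET.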

[6] = qHTS assay to identify small molecule agonists of H2AX - cell viability counter screen (AID 1224847; calls by dose curve; also: nearly all actives have a fitted effect of over 30% in size; also: potency is read from the fitted curve at half-maximal effect;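 as to activity change, negative = cytotoxicity: wild-type CHO-K1 cells; top concentration of the series differs between compounds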)
Outline: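 Counter-screen for viability: CellTiter-Glo ATP luminescence read after 3 h compound treatment (15-point titration, 0.76% DMSO final) of CHO-K1 cells at 37C, with 30 min room-temperature reagent incubation.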

[7] = qHTS RealTime-Glo MT Cell Viability Assay in HepG2 cells - 24 hour (AID 1224867); also: nearly all actives have a fitted effect of over 50% in size; also: potency is read from the fitted curve at half-maximal effect
Outline: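 HepG2 cells (600/well) were dispensed with RealTime-Glo reagents, incubated 5 h at 37 °C, then treated with compounds in DMSO for up to 40 h. Nonlytic NanoLuc luminescence reflecting viable cells was read at each stated time point.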

[8] = qHTS RealTime-Glo MT Cell Viability Assay in HEK293 cells - 32 hour (AID 1224868); also: nearly all actives have a fitted effect of over 50% in size; also: potency is read from the fitted curve at half-maximal effect; as to activity change, negative = cytotoxic: top concentration of the series differs between compounds
Outline: (§1)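 HEK293 cells seeded with NanoLuc/prosubstrate reagent, rested 5 h at 37 C, then dosed and kept at 37 C up to 40 h. Nonlytic real-time luminescence from viable cells read at 0, 8, 16, 24, 32 and 40 h.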

[9] = A CellTox Green Cytotoxicity Assay to monitor cytotoxicity in HEK293 cells - 0 hour (AID 1224869); also: nearly all actives have a fitted effect of over 50% in size
Outline: (§2)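 Real-time, in one plate: 600 HEK293 cells/well with dead-cell DNA dye, pinned compound after 5 h, 37 C incubation over 40 h; viable cells give no appreciable fluorescence.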

[10] = qHTS RealTime-Glo MT Cell Viability Assay in HepG2 cells - 40 hour (AID 1224870); also: nearly all actives have a fitted effect of over 50% in size; also: potency is read from the fitted curve at half-maximal effect
Outline: (§3)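 Real-time viability: cells seeded at 600 per well together with NanoLuc and cell-permeant prosubstrate, compounds added after 5 h incubation. Luminescence tracked at 0, 8, 16, 24, 32 and 40 h of exposure.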

[11] = A CellTox Green Cytotoxicity Assay to monitor cytotoxicity in HEK293 cells - 40 hour (AID 1224871); also: nearly all actives have a fitted effect of over 45% in size; also: potency is read from the fitted curve at half-maximal effect
Outline: as §2

[12] = qHTS RealTime-Glo MT Cell Viability Assay in HEK293 cells - 16 hour (AID 1224872); also: nearly all actives have a fitted effect of over 50% in size; also: potency is read from the fitted curve at half-maximal effect; as to activity change, negative = cytotoxicity: top concentration of the series differs between compounds
Outline: as §1

[13] = qHTS RealTime-Glo MT Cell Viability Assay in HepG2 cells - 8 hour (AID 1224873); also: nearly all actives have a fitted effect of over 55% in size; also: potency is read from the fitted curve at half-maximal effect
Outline: as §3

[14] = target: Nuclear receptor subfamily 1 group I member 3 (Homo sapiens) (UniProt Q14994); assay: qHTS assay to identify small molecule agonists of the constitutive androstane receptor (CAR) signaling pathway (AID 1224839); also: nearly all actives have a fitted effect of over 15% in size
Outline: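 Luminescent ONE-Glo read-out after 24 hr, 37 C exposure of double-stable HepG2-CYP2B6-hCAR reporter cells to a 15-point compound series, in the presence of 0.75 uM PK11195 (final).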

[15] = qHTS assay to identify small molecule agonists of H2AX (AID 1224845; active = well fitted activation curve with a large enough effect in the signal ratio in the repeat runs, not every such curve was filed as active; the % refers to the signal ratio; also: potency is read from the fitted curve at half-maximal effect)
Outline: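 Phospho-H2AX Ser139 measured by HTRF (ex 320 nm; em 665 and 620 nm) after 24 hr antibody incubation. Compounds, 15 concentrations, 0.76% DMSO, were applied to CHO-K1 cells for 3hr at 37C before lysis.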

[16] = qHTS assay to identify small molecule antagonists of the estrogen related receptor (ERR) signaling pathway from Tox21 library (AID 1224848); also: nearly all actives have a fitted effect of over 50% in size; also: potency is read from the fitted curve at half-maximal effect
Outline: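 Luciferase luminescence (ONE-Glo, 30 min room temperature) was the read-out. Cells of the NTP-supplied ERR line, 2,000 per well, were given 6 h at 37 C before compound addition in DMSO and 18 h exposure at 37 C.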

[17] = qHTS assay to identify small molecule agonists of the estrogen related receptor (ERR) signaling pathway from Tox21 library (AID 1224849; calls by dose curve; also: nearly all actives have a fitted effect of over 15% in size); settings: ERR reporter cell line, ONE-Glo luciferase, 18 h; at 92.4 µM (top of the series) unless noted
Outline: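 Luciferase activity in ERR pathway reporter cells served as the agonist readout; exposure lasted 18 h at 37 C, with ONE-Glo detection after 30 min at room temperature.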

[18] = target: Nuclear receptor subfamily 1 group I member 3 (Homo sapiens) (UniProt Q14994); assay: qHTS assay to identify small molecule antagonists of the constitutive androstane receptor (CAR) signaling pathway (AID 1224838); also: nearly all actives have a fitted effect of over 40% in size; also: potency is read from the fitted curve at half-maximal effect
Outline: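 Inhibition of CITCO-driven (50 nM final) CYP2B6 reporter expression is measured in HepG2 cells stably carrying hCAR. Fifteen compound concentrations are applied for 24 h at 37 C, followed by luciferase luminescence.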

[19] = qHTS assay to identify small molecule agonists of the estrogen related receptor signaling pathway with the pleiotropic PPARgamma coactivator (PGC) from Tox21 10K library (AID 1224842); also: nearly all actives have a fitted effect of over 15% in size
Outline: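 Luminescence from One-Glo (30 min, room temperature) measured after PGC/ERR cells had 18 h at 37 C with pinned compound (23 nL in DMSO). Cells had been seeded at 2,000 per well and pre-incubated 6 h.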

[20] = qHTS assay to identify small molecule antagonists of the estrogen related receptor signaling pathway with the pleiotropic PPARgamma coactivator (PGC) from Tox21 10K library (AID 1224841; call rule not given here)
Outline: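 One-Glo luminescence, measured after half an hour at room temperature, quantified reporter output of PGC/ERR cells. These had been plated at 2,000 per well, incubated 6 h, dosed with compounds in DMSO, then kept 18 h at 37 C.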
% is scaled to controls: 0 for no effect and ±100 for the full control effect.

Chain of Nuclear receptor subfamily 1 group I member 3 (Homo sapiens) (Q14994 whole entry, looked up): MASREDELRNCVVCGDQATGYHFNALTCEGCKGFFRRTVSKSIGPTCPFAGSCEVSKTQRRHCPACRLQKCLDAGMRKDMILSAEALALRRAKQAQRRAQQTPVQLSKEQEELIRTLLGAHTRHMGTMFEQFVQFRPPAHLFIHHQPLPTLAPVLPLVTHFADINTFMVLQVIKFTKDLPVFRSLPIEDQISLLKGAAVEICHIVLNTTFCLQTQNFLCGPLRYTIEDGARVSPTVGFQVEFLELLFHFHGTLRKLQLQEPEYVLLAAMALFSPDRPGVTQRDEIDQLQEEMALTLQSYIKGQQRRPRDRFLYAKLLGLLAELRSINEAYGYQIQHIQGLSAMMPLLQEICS
Chain of Thyrotropin receptor (Homo sapiens) (P16473 whole entry, looked up): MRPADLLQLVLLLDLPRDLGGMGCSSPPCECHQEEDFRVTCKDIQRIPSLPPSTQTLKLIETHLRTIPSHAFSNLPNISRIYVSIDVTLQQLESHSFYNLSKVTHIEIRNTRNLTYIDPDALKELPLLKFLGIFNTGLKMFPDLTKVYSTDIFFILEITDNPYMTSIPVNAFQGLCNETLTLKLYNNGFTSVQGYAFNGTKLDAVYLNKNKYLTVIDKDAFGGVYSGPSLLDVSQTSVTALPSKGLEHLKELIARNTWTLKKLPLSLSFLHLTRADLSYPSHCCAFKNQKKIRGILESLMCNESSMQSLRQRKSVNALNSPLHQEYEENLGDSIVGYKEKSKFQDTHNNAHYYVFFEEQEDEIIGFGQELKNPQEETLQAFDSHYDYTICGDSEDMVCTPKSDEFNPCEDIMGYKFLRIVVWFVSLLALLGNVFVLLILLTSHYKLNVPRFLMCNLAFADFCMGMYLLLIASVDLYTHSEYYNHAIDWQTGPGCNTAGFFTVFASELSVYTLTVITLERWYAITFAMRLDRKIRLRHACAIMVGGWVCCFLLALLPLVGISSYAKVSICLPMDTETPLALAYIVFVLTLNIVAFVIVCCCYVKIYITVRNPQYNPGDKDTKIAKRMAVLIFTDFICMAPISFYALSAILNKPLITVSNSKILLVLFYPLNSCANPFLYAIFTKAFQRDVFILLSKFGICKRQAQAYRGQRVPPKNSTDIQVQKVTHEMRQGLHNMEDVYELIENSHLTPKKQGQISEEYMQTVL

Cc1ccc(C=O)cc1
inactive: Potency [1] | Potency [2] | Potency [3] | Potency [4] | Potency [5] | Potency [6] | Potency [7] | Potency [8] | Potency [9] | Potency [10] | Potency [11] | Potency [12] | Potency [13]

NCc1cccc(C2CCN(C(=O)c3ccc(C#Cc4ccccc4F)o3)CC2)c1
inactive: Potency [14] | Potency [9]
active: Potency [1] 68.6 µM | Potency [4] 54.9 µM | Potency [7] 54.9 µM | Potency [11] 54.9 µM | Potency [13] 49 µM

CCc1cccc(CC)c1
inactive: Potency [1] | Potency [2] | Potency [4] | Potency [15] | Potency [5] | Potency [6] | Potency [16] | activity change, positive = activation [17] -2.59% | Potency [9] | Potency [10] | Potency [11] | Potency [12] | Potency [13]

CCC(=O)OC/C=C(\C)CCC=C(C)C
inactive: Potency [1] | Potency [2] | Potency [3] | Potency [4] | Potency [15] | Potency [5] | Potency [8] | Potency [9] | Potency [10] | Potency [11] | Potency [13]

C=CC(=O)OCC(Br)CBr (centres undefined)
inactive: Potency [1] | Potency [2] | Potency [3] | Potency [6] | Potency [7] | Potency [9] | Potency [10] | Potency [13]

CCCCCCCCCCCC(=O)Cl
inactive: Potency [1] | Potency [18] | Potency [2] | Potency [3] | Potency [15] | Potency [5] | Potency [6] | Potency [7] | Potency [8] | Potency [10] | Potency [11] | Potency [12] | Potency [13]

CC(Cc1ccc(O)c(O)c1)C(C)Cc1ccc(O)c(O)c1 (centres undefined)
active: Potency [7] 43.6 µM | Potency [8] 34.7 µM | Potency [12] 49 µM | Potency [13] 43.6 µM
inactive: Potency [1] | Potency [18] | Potency [19] | Potency [3] | activity change, positive = activation [17] -42.5% | Potency [9] | Potency [11]

CCc1c(C)cc(N)c(CC)c1N
inactive: Potency [1] | Potency [18] | Potency [2] | Potency [3] | Potency [5] | Potency [6] | Potency [16] | activity change, positive = activation [17] -1.89% | Potency [8] | Potency [9] | Potency [10] | Potency [11] | Potency [13]

O=C(Nc1ccc([N+](=O)[O-])cc1)Nc1ccc([N+](=O)[O-])cc1 (tested in a mixture with another compound)
active: Potency [6] 17.5 µM | Potency [8] 4.77 µM
inactive: Potency [1] | Potency [2] | Potency [3] | Potency [5] | Potency [9] | Potency [10] | Potency [11] | Potency [13]

O=C(Cl)c1ccc(Cl)cc1Cl
inactive: Potency [1] | Potency [18] | Potency [2] | Potency [5] | Potency [6] | Potency [9] | Potency [13]
active: Potency [15] 101 µM | Potency [11] 49 µM

CC(C)=CCC[C@H](C)CC=O
inactive: Potency [1] | Potency [2] | Potency [3] | Potency [4] | Potency [15] | Potency [6] | Potency [8] | Potency [9] | Potency [10] | Potency [12] | Potency [13]

Brc1cc(Br)cc(Br)c1
inactive: Potency [1] | Potency [14] | Potency [2] | Potency [20] | Potency [19] | Potency [3] | Potency [5] | Potency [6] | Potency [16] | Potency [7] | Potency [8] | Potency [9] | Potency [10] | Potency [11] | Potency [12] | Potency [13]

CC1=CC[C@@H](C(C)(C)O)CC1
inactive: Potency [1] | Potency [2] | Potency [3] | Potency [15] | Potency [5] | Potency [6] | Potency [8] | Potency [9] | Potency [11] | Potency [12] | Potency [13]

O=C1CCC(=O)N1
inactive: Potency [1] | Potency [2] | Potency [20] | Potency [19] | Potency [3] | Potency [4] | Potency [15] | Potency [5] | Potency [6] | Potency [16] | activity change, positive = activation [17] 0.296% | Potency [7] | Potency [9] | Potency [10] | Potency [11] | Potency [13]

CCCCCN=C(N)N/N=C/c1c[nH]c2ccc(OC)cc12
inactive: activity change, positive = activation [17] -70.2% [at 42.5 µM] | Potency [9]
active: Potency [1] 18.8 µM | Potency [18] 16.8 µM | Potency [2] 21.1 µM | Potency [6] 49.2 µM | Potency [16] 15 µM | Potency [8] 4.25 µM | Potency [10] 5.35 µM | Potency [11] 6.74 µM | Potency [12] 4.77 µM | Potency [13] 10.7 µM

CC(C)c1ccc2sc3ccccc3c(=O)c2c1
inactive: Potency [1] | Potency [2] | Potency [4] | Potency [15] | Potency [5] | Potency [7] | Potency [9] | Potency [10] | Potency [11] | Potency [13]

Cc1c[nH]c(=O)[nH]c1=O
inactive: Potency [1] | Potency [2] | Potency [20] | Potency [19] | Potency [3] | Potency [4] | Potency [15] | Potency [5] | Potency [16] | activity change, positive = activation [17] 0.0206% | Potency [7] | Potency [8] | Potency [9] | Potency [10] | Potency [11] | Potency [12] | Potency [13]

Cc1ccc(C2OC[C@@H]3OC(c4ccc(C)cc4)O[C@H]([C@H](O)CO)[C@@H]3O2)cc1 (some centres undefined)
inactive: Potency [1] | Potency [2] | Potency [3] | Potency [15] | Potency [5] | Potency [6] | Potency [7] | Potency [9] | Potency [10] | Potency [13]

C=CC(=O)OCCOC1C2CCC1C1CC=CC12 (centres undefined)
inactive: activity change, negative = cytotoxicity [1] -0.771% [at 19 µM] | viability change, negative = cytotoxic [2] -0.314% [at 19 µM] | activation [3] -1.28% [at 19 µM] | activation (H2AX phosphorylation) [15] -0.772% [at 31.6 µM] | activation [5] 0.329% [at 15.8 µM] | activity change, negative = cytotoxicity [6] 1.49% [at 31.6 µM] | activity change, negative = cytotoxicity [7] 3.51% [at 15.8 µM] | activity change, negative = cytotoxic [8] 0.499% [at 15.8 µM] | cytotoxicity [9] -3.9% [at 15.8 µM] | activity change, negative = cytotoxic [10] 5.7% [at 15.8 µM] | cytotoxicity increase [11] -0.257% [at 15.8 µM] | activity change, negative = cytotoxicity [12] -2.12% [at 15.8 µM] | viability change, negative = cytotoxic [13] 0.124% [at 15.8 µM]
